Results on 40 molecules are retold here after PubChem BioAssay (NCI).

“And” between values parts separate entries of the source, which are not always exact repeats. Equal values may be shown once. About 83,000 compounds went through this panel and 20% of them were active in at least one assay; those are over-represented in the sample as a whole.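 Growth was measured after 48 h exposure to one concentration of compound in 96-well plates. Values under 10 count as active.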 The source made the active and inactive calls.

The subject of the test is HL-60(TB) leukemia. Put plainly: NCI-60 one-dose screen, 48 h (100 = growth as untreated, 0 = no growth, -100 = all killed). To be noted: 10 µM unless noted.
Consider `O=C1c2cc(I)ccc2Oc2cc([N+](=O)[O-])ccc2N1c1ccc(Cl)cc1F`, for which the growth was 55.9% (inactive).

For `CCN(CC)C(Cl)=Nc1ccc(Cl)cc1`, the growth is 99.3% (inactive).

Turning to `CCOC(=O)[C@]1(Br)CC[C@@]1(Br)C(=O)OCC`, the growth was 47.7% (inactive).

Take `COc1ccc(-n2nc(C(=O)Nc3ccc(F)cc3)nc2-c2cc(OC)c(OC)c(OC)c2)cc1`: the growth is 91.5% (inactive).

Turning to `CC(=O)c1c(O)c(C)c(O)c2c1OC1=CC(=O)/C(=C(/C)N)C(=O)C12C` (stereo not given), the growth was 84.4% (inactive).

Turning to `COc1ccc(\C=N/N=C(N)/C(N)=N\N=C/c2ccc(OC)cc2)cc1`, the growth was 91.5% (inactive).

Regarding `ClCC(Cl)C1CCC(Cl)C(Cl)C1` (stereo not given), the growth is 89.6% (inactive).

Regarding `COc1ccc2c(c1)C(=O)/C(=C/c1cccc(OCC(=O)c3ccccc3)c1)O2`, the growth is -80.5% (active).

On to `CCN(CC)CCCC(C)Nc1cnc(C(=O)Nc2cc(F)cc3cccnc23)cn1` (stereo not given), for which the growth was 85.5% (inactive) and 5.69% (active).

With `COc1ccc(OC)c(NCC(=O)n2nc(/C=C\c3ccc(O)c(OC)c3)cc2/C=C\c2ccc(O)c(OC)c2)c1`, the growth is -8.64% (active).

As to `CC(C)CC(CC1=CCC2CC1C2(C)C)C1=C(O)C(C)(C)C(=O)C(C)(C)C1=O` (stereo not given), the growth is -45.3% (active).

Take `O=C(Nn1c2c(sc1=Nc1ccccc1)C(=O)c1ccccc1C2=O)c1cc2ccc1CCc1ccc(cc1)CC2`: the growth is 91.6% (inactive).

`CCCCCn1sc(=O)n(Cc2ccc(CNC(=O)C(C)c3ccc(CC(C)C)cc3)cc2)c1=O` (stereo not given): the growth was 102% (inactive) and -34.5% (active).

In the case of `COc1cc(/C=N/NC(=O)Cn2c(-c3ccc(C)o3)nc3ccccc32)ccc1OCc1ccccc1`, the growth is 87.4% (inactive).

For `C=C1C(=O)O[C@H]2[C@H]1CC/C(COC(=O)NCc1ccc(Cn3c(=O)sn(CCI)c3=O)cc1)=C\CC[C@@]1(C)O[C@@H]21`, the growth is 0.649% (active).

Consider `COC(=O)C(Sc1ccc(Cl)cc1)C1SC(=S)N(Cc2ccccc2)C1=O` (stereo not given), for which the growth was 76.1% (inactive).

As to `CCS(=O)(=O)CCCl`, the growth is 99.8% (inactive).

In the case of `Nc1nc(N)c2cc(Sc3ccc(Cl)cc3)ccc2n1`, the growth was 27.5% (inactive).

`COc1ccc2c(c1)C(=O)/C(=C/c1ccc([N+](=O)[O-])o1)O2`: the growth is -42.3% (active).

`COc1ccc(/C=C2\N=C3SC=C(N)N3C2=O)cc1`: the growth is -40% (active).

In the case of `Oc1ccc(N=Nc2ccc(Br)cc2)c(O)c1`, the growth was -21.8% (active).

`COCC(N)=O`: the growth is 90% (inactive).

Regarding `Cn1c(=O)c2nc(/C=C/c3ccccc3)c(=O)[nH]c2n(C)c1=S`, the growth was 98.2% (inactive).

As for `Fc1cnccc1C1CC(c2ccc(N3CCNCC3)cc2)=NN1` (stereo not given), the growth is 77.3% (inactive).

As to `Cc1ccc(Sc2nnc(/N=C3\C(=O)Nc4ccccc43)s2)cc1`, the growth was 95.9% (inactive).

Turning to `C[C@@H]1CCC[C@H]1CC(N)C(=O)O` (stereo not given in full), the growth is 112% (inactive).

On to `COc1cc2c3c(n([C@@H]4CCOC4)c(=O)c2cc1OC)-c1cc2c(cc1C3=O)OCO2`, for which the growth is 26.3% (inactive).

Take `COc1ccc(C(=O)Nc2ncc(Cc3cccc(Cl)c3)s2)cc1OC`: the growth is 11.1% (inactive).

`COc1cc2c(Nc3ccc(Cl)c(Cl)c3F)ncnc2cc1OCC1C[C@@H]2CN(C)C[C@@H]2C1` (stereo not given in full): the growth was -53.2% (active) and 41.1% (inactive).

`O=Nc1c(O)ccc2ccccc12.O=Nc1c(O)ccc2ccccc12.O=Nc1c([O-])ccc2ccccc12.[Fe+3]`: the growth is 105% (inactive).

As to `NS(=O)(=O)c1cc2c(cc1Cl)NC(C(Cl)Cl)NS2(=O)=O` (stereo not given), the growth was 91.5% (inactive) and 105% (inactive).

Consider `Cc1c(C(=O)NO)sc2ncnc(Nc3ccc(NC(=S)Nc4ccccc4)cc3)c12`, for which the growth is 103% (inactive).

`CCN(CC)c1ccc(\C=N/N=C(N)/C(N)=N\N=C/c2ccc(N(CC)CC)cc2)cc1`: the growth was 112% (inactive).

For the molecule `OCC1CCC(O)C(CO)N1` (stereo not given), the growth was 98.2% (inactive).

On to `CN(C)C1CCN(Cc2ccc(NC(=O)c3cncc(C#Cc4cnc(N)c5ncccc45)c3)cc2C(F)(F)F)CC1`, for which the growth is 73.6% (inactive).

Turning to `O=C(OCC1CCCO1)c1ccc([N+](=O)[O-])cc1` (stereo not given), the growth is 102% (inactive).

With `COc1ccc(/C=N/NC(=O)Cn2c(Cc3cccc4ccccc34)nc3ccccc32)cc1`, the growth is 93.2% (inactive).

Take `NC(N)=NCCCCCNc1noc(Cc2c[nH]c3cc(Br)ccc23)n1`: the growth was 44.9% (inactive).

As for `COc1cc(-c2nn(-c3ccc(NC(=O)c4ccc(Cl)c(C(F)(F)F)c4)cc3)cc2-c2ccncc2)ccc1Cl`, the growth was 12% (inactive).

Take `Cn1cc(-c2nc(-c3c[nH]c4ccncc34)cs2)c2ccccc21`: the growth is -41.9% (active).
